This passage reports binding signal results from publication PMC7862700, “An all-to-all approach to the identification of sequence-specific readers for epigenetic DNA modifications on cytosine”.

Common to all, as to assay: DAPPL (digital affinity profiling via proximity ligation, sequencing); 10 mM Tris-HCl pH 7.5, 50 mM NaCl, 1 mM DTT, 4% glycerol, room temperature, 30 min; GST-TFs on glutathione beads, 16-mer random dsDNA library, 0.1% formaldehyde crosslink after washing; high values mean tight binding
The target of one assay is T1, FEV (Homo sapiens, UniProt Q99581 1-238).
T1 sequence: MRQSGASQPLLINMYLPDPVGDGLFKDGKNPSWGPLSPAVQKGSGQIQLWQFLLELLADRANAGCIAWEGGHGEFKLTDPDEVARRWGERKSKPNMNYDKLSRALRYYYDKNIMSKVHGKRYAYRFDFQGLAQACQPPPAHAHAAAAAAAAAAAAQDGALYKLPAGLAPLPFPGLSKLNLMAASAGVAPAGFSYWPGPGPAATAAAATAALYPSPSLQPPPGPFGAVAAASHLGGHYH
The following applies: protein: recombinant; tags: N-terminal GST; dsDNA, one strand shown. A digest of the protocol:
(§1)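 Binding signal is each hexamer's read frequency for a factor divided by its frequency in the tag-only sample. The factors were GST-fused human transcription factors from yeast, captured on glutathione beads, DNA-barcoded and pooled with that sample. Pools were incubated with 200 nmole of a random double-stranded 16-mer DNA library in Tris/NaCl/DTT/glycerol buffer at room temperature for 30 min, then washed, crosslinked with 0.1% formaldehyde, proximity-ligated with BsaI/T4 ligase (1 h, 37 °C), PCR-amplified and sequenced on an Illumina NextSeq500.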

The target of the next assay is ETV5 (Homo sapiens, UniProt P41161 1-510). The note with it: protein: recombinant; tags: N-terminal GST; dsDNA, one strand shown. A digest of the protocol: as §1
The target of another assay is HSF1 (Homo sapiens, UniProt Q00613 1-529). The note with it: protein: recombinant; tags: N-terminal GST; chain copies: 3; dsDNA, one strand shown. A digest of the protocol:
as §1

The target in the next assay is T2, SPIC (Homo sapiens, UniProt Q8N5J4 1-248).
T2 sequence: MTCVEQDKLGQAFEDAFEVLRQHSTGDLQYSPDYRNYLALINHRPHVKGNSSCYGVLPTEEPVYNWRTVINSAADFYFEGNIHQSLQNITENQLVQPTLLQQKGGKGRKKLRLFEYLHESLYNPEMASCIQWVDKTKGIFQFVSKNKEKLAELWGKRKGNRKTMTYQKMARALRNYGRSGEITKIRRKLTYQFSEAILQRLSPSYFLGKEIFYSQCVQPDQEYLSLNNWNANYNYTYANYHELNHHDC
The following applies: protein: recombinant; tags: N-terminal GST; dsDNA, one strand shown. A digest of the protocol: as §1

A further assay deals with ELF4 (Homo sapiens, UniProt Q99607 1-663). The note with it: protein: recombinant; tags: N-terminal GST; dsDNA, one strand shown. A digest of the protocol: as §1
In another assay the target is T3, ELK4 (Homo sapiens, UniProt P28324-2 1-405).
T3 sequence: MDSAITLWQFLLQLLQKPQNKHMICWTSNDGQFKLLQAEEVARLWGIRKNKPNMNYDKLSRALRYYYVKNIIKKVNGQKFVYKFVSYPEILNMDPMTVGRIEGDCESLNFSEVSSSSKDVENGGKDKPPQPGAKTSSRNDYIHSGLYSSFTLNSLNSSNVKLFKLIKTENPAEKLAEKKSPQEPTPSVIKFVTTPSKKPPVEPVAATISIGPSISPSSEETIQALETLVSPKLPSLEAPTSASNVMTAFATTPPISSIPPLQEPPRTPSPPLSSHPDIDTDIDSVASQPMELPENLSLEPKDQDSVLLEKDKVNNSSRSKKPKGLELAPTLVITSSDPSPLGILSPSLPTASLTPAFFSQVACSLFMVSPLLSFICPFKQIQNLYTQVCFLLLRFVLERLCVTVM
The following applies: protein: recombinant; tags: N-terminal GST; dsDNA, one strand shown. A digest of the protocol: as §1

In another assay the target is T4, ETV2 (Homo sapiens, UniProt O00321 1-342).
T4 sequence: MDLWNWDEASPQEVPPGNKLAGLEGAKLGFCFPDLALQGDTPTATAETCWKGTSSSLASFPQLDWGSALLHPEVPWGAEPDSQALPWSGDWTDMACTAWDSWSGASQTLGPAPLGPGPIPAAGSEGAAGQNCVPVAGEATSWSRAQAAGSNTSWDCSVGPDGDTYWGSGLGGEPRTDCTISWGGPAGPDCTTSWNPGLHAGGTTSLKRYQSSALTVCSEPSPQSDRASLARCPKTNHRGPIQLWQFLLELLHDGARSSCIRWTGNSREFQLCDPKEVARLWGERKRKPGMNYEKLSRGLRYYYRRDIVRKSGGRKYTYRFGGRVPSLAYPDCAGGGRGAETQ
The following applies: protein: recombinant; tags: N-terminal GST; dsDNA, one strand shown. A digest of the protocol:
as §1

The next assay concerns the target T5, ELF3 (Homo sapiens, UniProt P78545 1-371).
T5 sequence: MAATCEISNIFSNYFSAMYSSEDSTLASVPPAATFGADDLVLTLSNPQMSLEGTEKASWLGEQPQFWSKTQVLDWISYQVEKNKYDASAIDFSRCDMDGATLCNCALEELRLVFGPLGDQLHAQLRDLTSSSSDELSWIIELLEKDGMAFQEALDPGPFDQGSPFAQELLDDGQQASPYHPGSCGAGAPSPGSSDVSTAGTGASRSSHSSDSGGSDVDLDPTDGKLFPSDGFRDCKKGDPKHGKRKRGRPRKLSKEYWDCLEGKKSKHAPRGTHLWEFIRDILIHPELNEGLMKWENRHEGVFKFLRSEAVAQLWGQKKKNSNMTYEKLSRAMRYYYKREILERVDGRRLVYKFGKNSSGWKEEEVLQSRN
The following applies: protein: recombinant; tags: N-terminal GST; dsDNA, one strand shown. A digest of the protocol: as §1

For another assay, the target named is CRX (Homo sapiens, UniProt O43186 1-299). The following applies: protein: recombinant; tags: N-terminal GST; dsDNA, one strand shown. A digest of the protocol:
as §1

In a further assay the target is ETV1 (Homo sapiens, UniProt P50549 1-477). The following applies: protein: recombinant; tags: N-terminal GST; dsDNA, one strand shown. A digest of the protocol:
as §1

The target in a further assay is T6, ERF (Homo sapiens, UniProt P50548 1-548).
T6 sequence: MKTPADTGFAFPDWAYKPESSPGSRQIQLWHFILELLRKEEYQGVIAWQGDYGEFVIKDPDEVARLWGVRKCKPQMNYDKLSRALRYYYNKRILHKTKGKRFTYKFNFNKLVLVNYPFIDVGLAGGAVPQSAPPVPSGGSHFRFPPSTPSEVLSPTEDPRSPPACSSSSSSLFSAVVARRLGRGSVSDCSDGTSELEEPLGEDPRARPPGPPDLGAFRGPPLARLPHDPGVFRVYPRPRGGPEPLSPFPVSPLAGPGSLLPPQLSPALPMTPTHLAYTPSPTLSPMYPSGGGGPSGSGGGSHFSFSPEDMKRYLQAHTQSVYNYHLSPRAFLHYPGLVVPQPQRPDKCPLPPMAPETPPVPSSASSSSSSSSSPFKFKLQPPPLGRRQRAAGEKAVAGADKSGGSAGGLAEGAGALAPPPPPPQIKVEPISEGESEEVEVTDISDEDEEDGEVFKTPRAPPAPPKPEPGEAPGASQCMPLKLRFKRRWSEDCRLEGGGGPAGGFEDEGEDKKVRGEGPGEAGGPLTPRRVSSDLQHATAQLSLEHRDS
The note with it: protein: recombinant; tags: N-terminal GST; dsDNA, one strand shown. A digest of the protocol:
as §1

The target of the next assay is T7, ETV3L (Homo sapiens, UniProt Q6ZN32 1-361).
T7 sequence: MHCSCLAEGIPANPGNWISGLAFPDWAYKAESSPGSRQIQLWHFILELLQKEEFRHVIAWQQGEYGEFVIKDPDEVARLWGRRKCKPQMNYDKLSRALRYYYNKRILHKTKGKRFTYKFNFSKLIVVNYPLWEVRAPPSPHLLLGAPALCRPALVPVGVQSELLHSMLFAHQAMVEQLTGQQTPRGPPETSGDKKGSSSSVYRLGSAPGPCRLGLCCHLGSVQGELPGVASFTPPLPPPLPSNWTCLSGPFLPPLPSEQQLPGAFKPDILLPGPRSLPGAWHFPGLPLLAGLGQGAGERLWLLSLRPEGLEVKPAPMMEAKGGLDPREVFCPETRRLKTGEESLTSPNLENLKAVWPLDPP
The following applies: protein: recombinant; tags: N-terminal GST; dsDNA, one strand shown. A digest of the protocol: as §1

In another assay the target is T8, ETS2 (Homo sapiens, UniProt P15036 1-469).
T8 sequence: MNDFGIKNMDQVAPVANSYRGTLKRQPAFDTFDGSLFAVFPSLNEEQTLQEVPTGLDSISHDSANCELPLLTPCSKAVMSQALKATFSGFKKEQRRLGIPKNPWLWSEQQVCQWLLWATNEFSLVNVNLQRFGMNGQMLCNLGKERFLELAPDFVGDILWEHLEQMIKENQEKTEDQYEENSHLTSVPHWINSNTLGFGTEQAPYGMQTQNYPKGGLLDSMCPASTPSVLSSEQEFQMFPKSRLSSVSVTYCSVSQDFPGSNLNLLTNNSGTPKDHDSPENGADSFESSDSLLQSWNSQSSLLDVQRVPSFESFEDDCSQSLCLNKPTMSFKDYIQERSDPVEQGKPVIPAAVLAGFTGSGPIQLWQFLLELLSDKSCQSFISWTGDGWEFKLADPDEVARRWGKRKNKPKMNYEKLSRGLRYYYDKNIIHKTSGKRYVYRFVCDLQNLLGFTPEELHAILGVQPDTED
The note with it: protein: recombinant; tags: N-terminal GST; dsDNA, one strand shown. A digest of the protocol: as §1

The target of another assay is T9, SPDEF (Homo sapiens, UniProt O95238 1-335).
T9 sequence: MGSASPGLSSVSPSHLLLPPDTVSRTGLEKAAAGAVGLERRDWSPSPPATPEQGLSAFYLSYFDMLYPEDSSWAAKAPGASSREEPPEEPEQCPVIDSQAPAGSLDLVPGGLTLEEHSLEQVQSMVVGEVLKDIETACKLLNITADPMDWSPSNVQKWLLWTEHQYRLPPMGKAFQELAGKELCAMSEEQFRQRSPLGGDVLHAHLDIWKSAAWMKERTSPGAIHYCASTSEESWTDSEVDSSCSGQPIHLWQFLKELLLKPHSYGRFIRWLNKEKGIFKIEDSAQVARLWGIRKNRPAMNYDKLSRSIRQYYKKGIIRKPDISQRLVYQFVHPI
The note with it: protein: recombinant; tags: N-terminal GST; dsDNA, one strand shown. A digest of the protocol: as §1

The next assay concerns the target T10, ETV7 (Homo sapiens, UniProt Q9Y603 1-341).
T10 sequence: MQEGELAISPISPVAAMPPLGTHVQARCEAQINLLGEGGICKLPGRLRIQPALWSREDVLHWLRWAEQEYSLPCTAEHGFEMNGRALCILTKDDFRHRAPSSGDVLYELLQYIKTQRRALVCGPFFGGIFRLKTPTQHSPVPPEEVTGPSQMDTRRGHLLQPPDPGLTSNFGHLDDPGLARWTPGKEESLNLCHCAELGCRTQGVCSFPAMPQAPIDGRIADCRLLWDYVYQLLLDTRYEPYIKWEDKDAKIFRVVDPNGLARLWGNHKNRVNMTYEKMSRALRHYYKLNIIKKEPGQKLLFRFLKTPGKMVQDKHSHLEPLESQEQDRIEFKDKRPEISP
The following applies: protein: recombinant; tags: N-terminal GST; dsDNA, one strand shown. A digest of the protocol: as §1

In the next assay the target is T11, ELF5 (Homo sapiens, UniProt Q9UKW6-2 1-255).
T11 sequence: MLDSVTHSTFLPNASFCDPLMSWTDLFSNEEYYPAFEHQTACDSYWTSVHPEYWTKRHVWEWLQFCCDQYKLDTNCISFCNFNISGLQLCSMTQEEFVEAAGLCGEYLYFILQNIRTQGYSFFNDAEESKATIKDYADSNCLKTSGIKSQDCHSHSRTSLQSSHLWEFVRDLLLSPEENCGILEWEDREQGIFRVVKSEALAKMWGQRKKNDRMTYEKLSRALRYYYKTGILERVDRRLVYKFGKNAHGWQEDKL
The following applies: protein: recombinant; tags: N-terminal GST; dsDNA, one strand shown. A digest of the protocol: as §1

For the next assay, the target named is T12, ETV3 (Homo sapiens, UniProt P41162-2 1-143).
T12 sequence: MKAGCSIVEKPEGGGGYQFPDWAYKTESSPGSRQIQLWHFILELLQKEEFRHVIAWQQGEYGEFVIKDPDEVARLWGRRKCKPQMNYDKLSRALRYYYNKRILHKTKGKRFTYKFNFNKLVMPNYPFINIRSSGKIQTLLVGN
The following applies: protein: recombinant; tags: N-terminal GST; dsDNA, one strand shown. A digest of the protocol:
as §1

The target of the next assay is ETV6 (Homo sapiens, UniProt P41212 1-452). The following applies: protein: recombinant; tags: N-terminal GST; dsDNA, one strand shown. A digest of the protocol:
as §1

Sequence of HSF1 (Q00613 whole entry): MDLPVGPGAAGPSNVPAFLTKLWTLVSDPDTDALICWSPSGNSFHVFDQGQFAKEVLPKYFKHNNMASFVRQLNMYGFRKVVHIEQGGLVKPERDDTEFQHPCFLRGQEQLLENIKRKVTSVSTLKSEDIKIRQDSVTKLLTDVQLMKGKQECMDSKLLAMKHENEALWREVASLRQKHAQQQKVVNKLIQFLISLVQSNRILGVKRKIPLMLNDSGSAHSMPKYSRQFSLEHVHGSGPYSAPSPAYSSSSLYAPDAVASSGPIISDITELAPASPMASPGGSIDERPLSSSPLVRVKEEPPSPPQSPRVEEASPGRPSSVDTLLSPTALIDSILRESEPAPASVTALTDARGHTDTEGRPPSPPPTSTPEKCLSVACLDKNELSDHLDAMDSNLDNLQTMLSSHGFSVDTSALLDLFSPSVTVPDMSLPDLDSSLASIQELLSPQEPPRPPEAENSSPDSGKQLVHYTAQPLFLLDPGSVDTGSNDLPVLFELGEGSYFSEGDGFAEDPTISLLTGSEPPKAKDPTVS
Sequence of ETV1 (P50549 whole entry): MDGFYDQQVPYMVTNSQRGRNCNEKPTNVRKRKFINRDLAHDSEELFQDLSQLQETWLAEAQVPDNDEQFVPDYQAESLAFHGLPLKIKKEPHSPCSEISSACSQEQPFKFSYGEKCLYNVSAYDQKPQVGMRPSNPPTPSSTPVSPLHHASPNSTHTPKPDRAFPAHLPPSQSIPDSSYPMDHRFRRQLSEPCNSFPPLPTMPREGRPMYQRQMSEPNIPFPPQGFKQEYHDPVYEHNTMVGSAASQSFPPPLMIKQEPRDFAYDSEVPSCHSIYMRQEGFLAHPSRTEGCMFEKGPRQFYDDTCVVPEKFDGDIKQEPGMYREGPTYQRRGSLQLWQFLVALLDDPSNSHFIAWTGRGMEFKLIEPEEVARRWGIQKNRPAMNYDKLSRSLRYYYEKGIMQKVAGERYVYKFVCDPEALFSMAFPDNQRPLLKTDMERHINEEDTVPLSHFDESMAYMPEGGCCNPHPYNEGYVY
Sequence of ELF4 (Q99607 whole entry): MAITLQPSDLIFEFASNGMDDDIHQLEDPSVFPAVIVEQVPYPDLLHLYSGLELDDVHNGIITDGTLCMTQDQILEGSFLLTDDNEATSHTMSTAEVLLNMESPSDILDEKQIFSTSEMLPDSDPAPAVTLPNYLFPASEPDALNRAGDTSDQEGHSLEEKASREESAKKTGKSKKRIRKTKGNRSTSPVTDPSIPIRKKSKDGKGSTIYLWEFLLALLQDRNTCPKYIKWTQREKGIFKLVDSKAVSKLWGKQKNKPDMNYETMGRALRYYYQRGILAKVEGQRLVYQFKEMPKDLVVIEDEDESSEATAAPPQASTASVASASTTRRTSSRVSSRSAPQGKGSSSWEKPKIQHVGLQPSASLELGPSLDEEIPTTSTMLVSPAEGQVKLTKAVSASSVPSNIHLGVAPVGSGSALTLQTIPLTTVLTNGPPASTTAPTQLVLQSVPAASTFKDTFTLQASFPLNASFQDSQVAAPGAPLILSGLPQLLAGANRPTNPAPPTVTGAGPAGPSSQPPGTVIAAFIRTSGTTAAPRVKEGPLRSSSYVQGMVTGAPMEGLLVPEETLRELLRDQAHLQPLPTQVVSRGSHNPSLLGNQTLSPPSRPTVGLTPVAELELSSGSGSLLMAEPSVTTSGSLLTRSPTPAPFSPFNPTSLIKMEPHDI
Sequence of ETV5 (P41161 whole entry): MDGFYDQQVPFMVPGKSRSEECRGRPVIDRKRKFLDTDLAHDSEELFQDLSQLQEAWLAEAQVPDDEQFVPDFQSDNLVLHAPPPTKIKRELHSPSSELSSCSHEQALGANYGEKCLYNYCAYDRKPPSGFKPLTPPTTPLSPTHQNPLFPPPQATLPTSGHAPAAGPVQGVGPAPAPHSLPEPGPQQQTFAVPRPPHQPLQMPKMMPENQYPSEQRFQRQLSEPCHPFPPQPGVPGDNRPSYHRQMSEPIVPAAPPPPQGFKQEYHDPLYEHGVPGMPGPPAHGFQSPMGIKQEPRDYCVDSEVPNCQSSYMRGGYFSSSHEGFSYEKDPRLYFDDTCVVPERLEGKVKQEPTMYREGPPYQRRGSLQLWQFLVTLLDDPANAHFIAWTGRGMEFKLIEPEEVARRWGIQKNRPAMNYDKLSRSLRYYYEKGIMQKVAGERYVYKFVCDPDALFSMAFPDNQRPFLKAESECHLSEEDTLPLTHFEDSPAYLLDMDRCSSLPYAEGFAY
Sequence of ETV6 (P41212 whole entry): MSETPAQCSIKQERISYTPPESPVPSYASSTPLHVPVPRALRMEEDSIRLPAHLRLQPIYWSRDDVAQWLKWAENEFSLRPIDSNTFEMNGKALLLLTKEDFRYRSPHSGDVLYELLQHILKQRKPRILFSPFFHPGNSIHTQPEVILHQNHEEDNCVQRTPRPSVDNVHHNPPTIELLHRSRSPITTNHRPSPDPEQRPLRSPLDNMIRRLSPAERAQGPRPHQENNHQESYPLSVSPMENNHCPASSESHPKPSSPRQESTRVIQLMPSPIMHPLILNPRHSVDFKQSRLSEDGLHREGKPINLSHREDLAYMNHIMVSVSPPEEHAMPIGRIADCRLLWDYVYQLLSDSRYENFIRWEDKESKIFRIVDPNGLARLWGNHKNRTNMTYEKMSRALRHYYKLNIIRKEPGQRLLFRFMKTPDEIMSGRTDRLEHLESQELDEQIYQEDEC
Sequence of CRX (O43186 whole entry): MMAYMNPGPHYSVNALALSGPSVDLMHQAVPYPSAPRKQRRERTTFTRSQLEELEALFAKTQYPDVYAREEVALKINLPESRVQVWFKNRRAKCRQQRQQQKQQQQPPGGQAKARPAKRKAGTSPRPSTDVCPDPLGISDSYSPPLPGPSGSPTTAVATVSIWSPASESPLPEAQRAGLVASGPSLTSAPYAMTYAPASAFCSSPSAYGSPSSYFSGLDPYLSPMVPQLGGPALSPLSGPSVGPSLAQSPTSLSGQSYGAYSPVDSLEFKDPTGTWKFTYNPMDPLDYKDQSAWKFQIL

Consider TCGCTT, for which the binding signal with FEV was 1.2 fold enrichment (6-mer frequency, TF over GST control); in the assay with ETV5 it was 1.38 fold enrichment (6-mer frequency, TF over GST control); with HSF1, 1.11 fold enrichment (6-mer frequency, TF over GST control); with SPIC, 1.08 fold enrichment (6-mer frequency, TF over GST control); in the assay with ELF4, 1.24 fold enrichment (6-mer frequency, TF over GST control); in the assay with ELK4, 1.21 fold enrichment (6-mer frequency, TF over GST control). Further, the binding signal is 1.05 fold enrichment (6-mer frequency, TF over GST control) with ETV2; 1.18 fold enrichment (6-mer frequency, TF over GST control) with ELF3; 1.15 fold enrichment (6-mer frequency, TF over GST control) with CRX; 1.24 fold enrichment (6-mer frequency, TF over GST control) with ETV1; 1.21 fold enrichment (6-mer frequency, TF over GST control) with ERF; 1.24 fold enrichment (6-mer frequency, TF over GST control) with ETV3L. The binding signal was 1.34 fold enrichment (6-mer frequency, TF over GST control) in the assay with ETS2; 1.18 fold enrichment (6-mer frequency, TF over GST control) with SPDEF; 1.29 fold enrichment (6-mer frequency, TF over GST control) in the assay with ETV7; 1.21 fold enrichment (6-mer frequency, TF over GST control) in the assay with ELF5; 1.24 fold enrichment (6-mer frequency, TF over GST control) in the assay with ETV3; 1.22 fold enrichment (6-mer frequency, TF over GST control) in the assay with ETV6.
